Calls of active or inactive are those of the source. Rule for the calls: active = hit-call score of the fitted dose curve at least 0.9, where 1 is the maximum; inactive = score below 0.9.
Experiments:
[1] = read-out: Vascular cell adhesion molecule 1 (VCAM1), VCAM1 (gene 7412); assay: BSK_hDFCGF_VCAM1: BioMAP Diversity Plus: hDFCGF Assay for Vascular cell adhesion molecule 1 (VCAM1) Biomarker Activity (AID 2283065); settings: primary human foreskin fibroblasts; actives raise or lower the signal;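 for AC50: VCAM-1 protein level quantified by ELISA after 24 h chemical exposure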
Outline: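 Human foreskin fibroblast primary cells, chemical exposure 24 h; VCAM-1 by ELISA; bidirectional fit, DMSO = negative control/baseline.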

[2] = read-out: Plasminogen activator inhibitor-1 (PAI1), SERPINE1 (gene 5054); assay: BSK_hDFCGF_PAI1: BioMAP Diversity Plus: hDFCGF Assay for Plasminogen activator inhibitor-1 (PAI1) Biomarker Activity (AID 2283066); settings: primary human foreskin fibroblasts; actives raise or lower the signal
Outline: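 Primary dermal fibroblasts (human foreskin), hDFCGF system; compound 24 h; PAI-1 by ELISA; bidirectional fit vs DMSO control.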

[3] = read-out: Intercellular Adhesion Molecule 1 (ICAM1), ICAM1 (gene 3383); assay: BSK_KF3CT_ICAM1: BioMAP Diversity Plus: KF3CT Assay for Intercellular Adhesion Molecule 1 (ICAM1) Biomarker Activity (AID 2283067); settings: primary human keratinocytes with fibroblasts; actives raise or lower the signal
Outline: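 ICAM-1 levels are measured by ELISA 24 h after dosing a primary human co-culture of keratinocytes and foreskin fibroblasts. Activity in either direction is fitted relative to DMSO vehicle.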

[4] = BSK_KF3CT_SRB: Viability Assessment in the BioMAP Diversity Plus: KF3CT Assay (AID 2283069); settings: primary human keratinocytes with fibroblasts;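 note: total protein by sulforhodamine B staining as a cytotoxicity measure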
Outline: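 Human primary keratinocyte plus foreskin fibroblast co-culture exposed to chemicals for 24 h. Total protein measured by 0.1% sulforhodamine B staining after 10% TCA fixation, read at 560 nm; bidirectional fitting versus DMSO baseline.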

[5] = read-out: Interleukin-1 alpha (IL1a), IL1A (gene 3552); assay: BSK_KF3CT_IL1a: BioMAP Diversity Plus: KF3CT Assay for Interleukin-1 alpha (IL1a) Biomarker Activity (AID 2283070); settings: primary human keratinocytes with fibroblasts; actives raise or lower the signal
Outline: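 Human keratinocyte plus foreskin fibroblast primary co-culture, sampled 24 h after chemical dosing. IL-1a measured by ELISA; responses fitted bidirectionally against DMSO baseline (negative control), so gain or loss of signal both count.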

[6] = read-out: TIMP metallopeptidase inhibitor 2 (TIMP2), TIMP2 (gene 7077); assay: BSK_KF3CT_TIMP2: BioMAP Diversity Plus: KF3CT Assay for TIMP metallopeptidase inhibitor 2 (TIMP2) Biomarker Activity (AID 2283071); settings: primary human keratinocytes with fibroblasts; actives raise or lower the signal
Outline: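 Cells: human keratinocytes co-cultured with foreskin fibroblasts. Treat with chemical, 24 h. Measure TIMP-2 by ELISA; fit curves bidirectionally vs DMSO baseline.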

[7] = read-out: Transforming growth factor beta 1 (TGFb1), TGFB1 (gene 7040); assay: BSK_KF3CT_TGFb1: BioMAP Diversity Plus: KF3CT Assay for Transforming growth factor beta 1 (TGFb1) Biomarker Activity (AID 2283072); settings: primary human keratinocytes with fibroblasts; actives raise or lower the signal
Outline: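 Primary human skin cells (keratinocytes, foreskin fibroblasts) were co-cultured, exposed to test chemical and sampled at 24 h. TGF-b1 levels were measured by ELISA and fitted bidirectionally relative to DMSO.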

[8] = read-out: C-C motif chemokine 2 (Homo sapiens) (UniProt P13500); assay: BSK_KF3CT_MCP1: BioMAP Diversity Plus: KF3CT Assay for Monocyte Chemoattractant Protein 1 (MCP1/CCL2) Biomarker Activity (AID 2283073); settings: primary human keratinocytes with fibroblasts; actives raise or lower the signal
Outline: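 ELISA readout of MCP-1 after 24 h chemical dosing of a human skin primary co-culture of keratinocytes and foreskin fibroblasts. Activity was fitted in both directions against DMSO.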

[9] = read-out: Matrix Metallopeptidase 9 (MMP9), MMP9 (gene 4318); assay: BSK_KF3CT_MMP9: BioMAP Diversity Plus: KF3CT Assay for Matrix Metallopeptidase 9 (MMP9) Biomarker Activity (AID 2283074); settings: primary human keratinocytes with fibroblasts; actives raise or lower the signal;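 for AC50: MMP9 protein level quantified by ELISA in the co-culture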
Outline: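 Keratinocyte plus foreskin fibroblast human primary skin co-culture was dosed with chemical and MMP-9 was quantified by ELISA 24 h later. Bidirectional curve fitting used DMSO as negative control and activity baseline.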

[10] = read-out: urokinase plasminogen activator (uPA), PLAU (gene 5328); assay: BSK_KF3CT_uPA: BioMAP Diversity Plus: KF3CT Assay for urokinase plasminogen activator (uPA) Biomarker Activity (AID 2283075); settings: primary human keratinocytes with fibroblasts; actives raise or lower the signal
Outline: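 Human keratinocyte plus foreskin fibroblast primary co-culture exposed to chemical for 24 h. uPA levels were quantified by ELISA, and activity was fitted bidirectionally against a DMSO negative-control baseline.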

CD40, CD40 (gene 958) = assay: BSK_LPS_CD40: BioMAP Diversity Plus: LPS Assay for CD40 Biomarker Activity (AID 2283076); settings: primary human HUVEC with PBMC; actives raise or lower the signal
Outline: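 Cells were dosed, incubated 24 h, then assayed for CD40 by ELISA. Gain or loss of signal was analysed relative to DMSO controls. The culture paired human umbilical vein endothelium with peripheral blood mononuclear cells.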

[11] = read-out: E-selectin (Homo sapiens) (UniProt P16581); assay: BSK_LPS_Eselectin: BioMAP Diversity Plus: LPS Assay for Eselectin Biomarker Activity (AID 2283077); settings: primary human HUVEC with PBMC; actives raise or lower the signal
Outline: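 Primary human vascular co-culture (endothelium plus PBMC) was dosed with chemical, then E-selectin quantified by ELISA at 24 h. Endpoint values derive from bidirectional curve fitting relative to DMSO.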

[12] = read-out: Interleukin-8 (IL8), CXCL8 (gene 3576); assay: BSK_LPS_IL8: BioMAP Diversity Plus: LPS Assay for Interleukin-8 (IL8) Biomarker Activity (AID 2283078); settings: primary human HUVEC with PBMC; actives raise or lower the signal
Outline: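 Readout is IL-8 by ELISA, taken 24 h after compounds were added to LPS-stimulated endothelial/PBMC co-cultures. Both increases and decreases relative to DMSO control were scored through bidirectional fitting.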

[13] = BSK_LPS_SRB: Viability Assessment in the BioMAP Diversity Plus: LPS Assay (AID 2283079); settings: primary human HUVEC with PBMC;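 note: total protein by sulforhodamine B absorbance as a cytotoxicity measure; measured one day after compound addition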
Outline: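 Readout is SRB absorbance at 560 nm (0.1% stain, TCA-fixed parallel cultures) as a total-protein cytotoxicity measure. Cells: primary human umbilical vein endothelium plus peripheral blood mononuclear cells, 24 h after chemical exposure; DMSO served as baseline.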

[14] = read-out: Interleukin-1 alpha (IL1a), IL1A (gene 3552); assay: BSK_LPS_IL1a: BioMAP Diversity Plus: LPS Assay for Interleukin-1 alpha (IL1a) Biomarker Activity (AID 2283080); settings: primary human HUVEC with PBMC; actives raise or lower the signal
Outline: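 ELISA read-out of IL-1 alpha from a human primary vascular co-culture (endothelium plus PBMC) under LPS, sampled 24 hours post-dosing. Activity was fitted in both directions relative to DMSO controls.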

[15] = read-out: Monocyte Chemoattractant Protein-1 (MCP1), CCL2 (gene 6347); assay: BSK_LPS_MCP1: BioMAP Diversity Plus: LPS Assay for Monocyte Chemoattractant Protein-1 (MCP1) Biomarker Activity (AID 2283081); settings: primary human HUVEC with PBMC; actives raise or lower the signal;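 for AC50: secreted MCP-1 protein quantified by ELISA in culture supernatant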
Outline: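 Human endothelial–PBMC co-cultures were dosed with chemical, then LPS-driven MCP-1 levels were quantified by ELISA at 24 h. Activity in either direction was fitted versus DMSO negative control.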

[16] = BSK_LPS_PGE2: BioMAP Diversity Plus: LPS Assay for Prostaglandin E2 (PGE2) Biomarker Activity (AID 2283082); settings: primary human HUVEC with PBMC; actives raise or lower the signal;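 for AC50: secreted prostaglandin E2 measured by ELISA in LPS-stimulated co-culture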
Outline: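 LPS-activated HUVEC/PBMC co-culture; cmpd dosed, 24 h; PGE2 by ELISA; bidirectional fit vs DMSO; SRB (0.1%, TCA-fixed, 560 nm) in parallel plates for overt cytotox.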

[17] = read-out: Macrophage colony-stimulating factor (MCSF), CSF1 (gene 1435); assay: BSK_LPS_MCSF: BioMAP Diversity Plus: LPS Assay for Macrophage colony-stimulating factor (MCSF) Biomarker Activity (AID 2283083); settings: primary human HUVEC with PBMC; actives raise or lower the signal
Outline: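 ELISA readout of M-CSF after 24 h compound exposure in a human endothelial/PBMC co-culture. Activity, in either direction, is fitted relative to DMSO vehicle.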

[18] = read-out: Tissue Factor, F3 (gene 2152); assay: BSK_LPS_TissueFactor: BioMAP Diversity Plus: LPS Assay for Tissue Factor Biomarker Activity (AID 2283084); settings: primary human HUVEC with PBMC; actives raise or lower the signal
Outline: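 ELISA signal for cell-surface Tissue Factor (CD142) was read 24 h after compound dosing of an LPS-stimulated human endothelial–PBMC primary co-culture. Gain or loss of signal was scored relative to DMSO.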

Measured: AC50

Sequence of E-selectin (Homo sapiens) (P16581 whole entry, looked up): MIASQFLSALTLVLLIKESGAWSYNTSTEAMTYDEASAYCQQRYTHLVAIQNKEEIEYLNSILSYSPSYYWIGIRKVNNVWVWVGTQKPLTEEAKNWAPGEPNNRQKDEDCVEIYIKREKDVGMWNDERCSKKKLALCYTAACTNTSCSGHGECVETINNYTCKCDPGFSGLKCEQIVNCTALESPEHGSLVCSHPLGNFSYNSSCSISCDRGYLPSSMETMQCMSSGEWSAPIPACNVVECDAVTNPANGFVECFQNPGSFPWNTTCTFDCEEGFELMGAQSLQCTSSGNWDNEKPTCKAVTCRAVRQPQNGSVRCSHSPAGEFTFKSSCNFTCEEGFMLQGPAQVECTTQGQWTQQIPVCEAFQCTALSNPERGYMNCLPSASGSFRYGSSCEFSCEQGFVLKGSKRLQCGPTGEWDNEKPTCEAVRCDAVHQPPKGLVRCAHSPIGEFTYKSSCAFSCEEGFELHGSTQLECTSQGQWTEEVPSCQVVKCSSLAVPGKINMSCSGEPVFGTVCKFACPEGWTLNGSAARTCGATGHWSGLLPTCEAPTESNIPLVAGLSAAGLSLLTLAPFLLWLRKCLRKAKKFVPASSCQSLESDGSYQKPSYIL

CC1(C)Cc2cccc(O)c2O1
inactive: [1] | [2] | [3] | [4] | [5] | [6] | [7] | [8] | [9] | [10] | CD40, CD40 (gene 958) | [11] | [12] | [13] | [14] | [15] | [17] | [18]
active: [16] 4310 nM

C=C(C)C(=O)[O][Sn]([CH2]CCC)([CH2]CCC)[CH2]CCC
active: [1] 148 nM | [2] 254 nM | [3] 354 nM | [4] 282 nM | [5] 148 nM | [6] 148 nM | [7] 148 nM | [9] 148 nM | [10] 148 nM | CD40, CD40 (gene 958) 148 nM | [11] 148 nM | [12] 380 nM | [13] 148 nM | [14] 148 nM | [15] 331 nM | [18] 148 nM
inactive: [16]

Oc1c(I)cc(I)cc1I
inactive: [1] | [4] | [8] | [12] | [14] | [15] | [16] | [18]
active: [2] 11500 nM | [3] 20000 nM | [5] 27700 nM | [6] 17000 nM | [7] 7060 nM | [9] 5350 nM | [10] 31200 nM | CD40, CD40 (gene 958) 14200 nM | [11] 27600 nM | [13] 20000 nM

ClC1=C(Cl)[C@]2(Cl)[C@H]3[C@H]([C@H]4C=C[C@H]3C4)[C@@]1(Cl)C2(Cl)Cl
inactive: [3] | [4] | [5] | [6] | [8] | [9] | [10] | CD40, CD40 (gene 958) | [11] | [14] | [15] | [18]
active: [1] 6260 nM | [2] 1160 nM | [7] 2860 nM | [12] 160 nM | [13] 5730 nM | [16] 142 nM

COC(=O)Cc1ccccc1
inactive: [1] | [2] | [3] | [4] | [5] | [6] | [8] | [9] | [10] | CD40, CD40 (gene 958) | [11] | [12] | [13] | [14] | [15] | [16] | [17] | [18]

— PubChem BioAssay (EPA / NIEHS)
